Experimental data from PubChem BioAssay AID504441 (Broad Institute, 2011).
Hit rate of the full screen: of about 310,000 compounds, about 1,300 (0.42%) were called active. Cut-off read from the data, not from the text of the source: active = inhibition above about 50%; inactive = the rest. The full list was thinned out, with actives kept by preference.

biological target: Dual specificity tyrosine-phosphorylation-regulated kinase 1A (Rattus norvegicus) (UniProt Q63470); test: inhibition of Dyrk1A kinase activity – biochemical, single point, plate reader, primary screen (AID 504441); conditions: ADP-Glo luminescence, NFATc1 peptide, at 12.5 µM, stronger effect = higher value;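 note: plate controls were vehicle with enzyme for no effect and no enzyme for full effect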

Row | Compound | inhibition
1 | CCC1([N+](=O)[O-])COC(c2ccc(C(C)C)cc2)OC1 (configuration not stated) | -3.06% (inactive)
2 | CCOCCCNC(=O)C(NC(=O)c1ccccc1O)c1ccccc1 (configuration not stated) | 2.95% (inactive)
3 | COc1ccc(C2NCCCC2c2ccccc2)cc1 (configuration not stated) | -2.56% (inactive)
4 | Cc1cc(C(=O)N/N=C/c2ccc(O)c([N+](=O)[O-])c2)c(C)n1-c1ccc(F)cc1 | -6.46% (inactive)
5 | O=C(NNC(=O)c1ccccc1O)c1ccccc1O | -1.63% (inactive)
6 | COc1ccc(S(=O)(=O)N(C)C[C@@H]2Oc3ccc(NS(=O)(=O)c4cn(C)cn4)cc3C(=O)N([C@@H](C)CO)C[C@@H]2C)cc1 | 0.973% (inactive)
7 | CCOC(=O)COc1cc(OCC(=O)OCC)c2c(=O)cc(-c3ccccc3)oc2c1 | 0.414% (inactive)
8 | CCOC(=O)[C@H]1[C@H]2COc3ccc(Br)cc3[C@@H]2N2C(=O)CN(C)C(=O)[C@@]12C | -7.39% (inactive)
9 | CCOc1cccc(/C=N/N2C(=O)CSC2=S)c1O | 6.88% (inactive)
10 | CCC1(C)COC(c2ccc(OC)c(OC)c2)OC1 (configuration not stated) | 2.1% (inactive)
11 | COc1cccc2c(O)cc(=O)n(C)c12 | 26.6% (inactive)
12 | CC(C)OC(=O)c1ccc(NCc2cc(O)ccc2O)cc1Cl | 0.287% (inactive)
13 | Cc1noc(NS(=O)(=O)c2ccc(NC(=O)c3oc4ccc(F)cc4c3C)cc2)c1C | 60% (active)
14 | COc1cccc(C=CC(=O)C=CC=Cc2ccccc2)c1 | -2.98% (inactive)
15 | O=C(O)C(CCc1ccccn1)c1ccccc1 (configuration not stated) | 3.61% (inactive)
16 | NC(=O)C1CCN(C(=O)c2cc(S(=O)(=O)N3CCN(c4ccccc4)CC3)ccc2Cl)CC1 | 8.45% (inactive)
17 | Cc1nn(-c2ncccn2)c2c1C(=O)CC(C)(C)C2Br (configuration not stated) | 6.11% (inactive)
18 | C=C(C)Cn1c(N2CCCC2)nc2c1c(=O)[nH]c(=O)n2C | -3.28% (inactive)
19 | N=C1C(c2nc3ccccc3s2)=C(O)CN1NC(=O)c1ccc([N+](=O)[O-])cc1 | 46.9% (inactive)
20 | O=C(CC(O)(C(F)(F)F)C(F)(F)F)Nc1ccc(Cl)c(Cl)c1 | 53.9% (active)
21 | NC(=O)C1(Nc2ccccc2Cl)CCCC1 | -0.756% (inactive)
22 | CN(c1ccc(O)cc1)c1nc(-c2cccnc2)cs1 | 3.73% (inactive)
23 | O=C(NN=CC=Cc1ccccc1)C(O)C(O)C(=O)NN=CC=Cc1ccccc1 (configuration not stated) | 1.04% (inactive)

Row | Compound | inhibition
24 | CCOC(=O)N(Cc1ccccc1)C1CC1 | -0.945% (inactive)
25 | COc1cccc(C(=O)NNC(=O)/C=C/c2ccccc2)c1 | 59.9% (active)
26 | O=C1N=C(N2CCc3ccccc3C2)S/C1=C\c1ccc(O)cc1 | 70.6% (active)
27 | CCc1cc2c(NC(Cc3ccccc3)C(=O)O)ncnc2s1 (configuration not stated) | 2.6% (inactive)
28 | COc1ccc(S(=O)(=O)N2CCc3ccccc32)cc1C(=O)Nc1cc(S(C)(=O)=O)ccc1Cl | -1.51% (inactive)
29 | O=C(OCC1OC(Oc2ccc(O)cc2)C(O)C(O)C1O)c1ccccc1 (configuration not stated) | 13.6% (inactive)
30 | O=C(CC1SCCNC1=O)Nc1ccc(Cl)c(Cl)c1 (configuration not stated) | -4.03% (inactive)
31 | COc1ccccc1C(=O)c1ccccc1C(=O)c1ccccc1 | 1.1% (inactive)
32 | COc1ccc(CNCCCNCc2ccc(OC)c(OC)c2)cc1OC | -3.55% (inactive)
33 | CC(C)(C)OC(=O)N1CCC(C(=O)Nc2cccc(C(=O)NCCc3ccccc3)c2)CC1 | -16.9% (inactive)
34 | NC(=S)c1ccc(C(N)=S)o1 | 61.8% (active)
35 | Cc1ccnc(NS(=O)(=O)c2ccc(NC(=O)c3oc4ccc(F)cc4c3C)cc2)n1 | 1.02% (inactive)
36 | CCc1nnc(NC(=O)c2cc(S(=O)(=O)N3CCN(CC)CC3)ccc2Cl)s1 | 7.13% (inactive)
37 | Cc1ccc(/C=C(\C#N)C(=O)Nc2cccc3ncccc23)o1 | 84.4% (active)
38 | COc1ccc(Oc2cn[nH]c2-c2ccc(OC)cc2O)cc1 | 11.8% (inactive)
39 | O=C1C=C(NS(=O)(=O)c2ccccc2)C(=O)c2ccccc21 | 0.22% (inactive)
40 | CCCCNC(=O)C(C)N(CCN(C)C)C(=O)CCCN1C(=O)NC(c2ccc(Cl)cc2)C(C(=O)OCc2ccccc2)=C1C (configuration not stated) | 5.26% (inactive)
41 | CCn1c(-c2cccnc2Cl)nc2cc(C)c(C)cc21 | 2.9% (inactive)
42 | O=S(=O)(Cc1ccc(Cl)cc1Cl)c1ccc(Cl)cc1 | -0.684% (inactive)
43 | CCOc1ccc(S(=O)(=O)N2CCN(C(=O)c3oc4ccccc4c3C)CC2)cc1 | 3.49% (inactive)
44 | CCc1ccc(/C=C2\SC(N3CCOCC3)=NC2=O)cc1 | 2.74% (inactive)
45 | Cc1cc(OCCCC(=O)Nc2cc(S(=O)(=O)N3CCOCC3)ccc2N2CCOCC2)ccc1Cl | 1.11% (inactive)
46 | COc1cc2[nH]c(O)c(C=O)c2cc1OC | 3.93% (inactive)

Row | Compound | inhibition
47 | O=C(Cc1ccc([N+](=O)[O-])cc1)NCCc1ccc2c(c1)OCO2 | 3.06% (inactive)
48 | Cc1ccc(S(=O)(=O)n2oc(=O)c(C3CCCCC3)c2N)cc1 | -0.128% (inactive)
49 | CC(C)C(=O)Nc1cccc(C(=O)Nc2ccc3c(c2)OCO3)c1 | -2.73% (inactive)
50 | O=C1/C(=C\c2ccc(O)cc2)CCC1CNc1ccc(Cl)cc1 (configuration not stated) | 2.38% (inactive)
51 | Cc1[nH]c2ccccc2c1CCN(Cc1cccs1)C(=S)NC(C)(C)C | -4.25% (inactive)
52 | COc1ccc(Cl)cc1C=CC=Nc1ccc(S(N)(=O)=O)cc1 | -0.507% (inactive)
53 | COc1ccc(-c2cc(=O)c3c(O)cc(O[C@@H]4O[C@H](CO[C@@H]5O[C@@H](C)[C@H](O)[C@@H](O)[C@H]5O)[C@@H](O)[C@H](O)[C@H]4O)cc3o2)cc1O | -6.42% (inactive)
54 | COc1ccc(Nc2nc(-c3cccnc3)nc3ccccc23)cn1 | 24.1% (inactive)
55 | COc1ccc(C(=O)N(C)Cc2ccc(OC)c(OC)c2OC)cc1S(=O)(=O)N1CCOCC1 | -3.97% (inactive)
56 | O=C(O)C(c1cccs1)C1(O)CCCCC1 (configuration not stated) | 2.77% (inactive)
57 | COCCN(C(=O)C(C)N1C(=O)c2ccccc2C1=O)c1c(N)n(CC(C)C)c(=O)[nH]c1=O (configuration not stated) | -2.22% (inactive)
58 | O=C(Nc1cccc(-c2nc3ccccc3[nH]2)c1)c1ccc(C(=O)Nc2cccc(-c3nc4ccccc4[nH]3)c2)cc1 | 4.53% (inactive)
59 | O=C(Nc1c(Br)cc2c(c1Br)Cc1cc([N+](=O)[O-])ccc1-2)C(Cl)Cl | -6.68% (inactive)
60 | Cc1nc2ccccc2nc1N/N=C/c1ccc(O)cc1O | 9.74% (inactive)
61 | CC(NC(=O)c1ccccc1)C(=O)OCC(=O)Nc1cccc(S(=O)(=O)N2CCCC2)c1 (configuration not stated) | 1.68% (inactive)
62 | Cc1ccccc1Nc1nc(-c2cccnc2)cs1 | 9.73% (inactive)
63 | COc1cc(/C=C/c2ccc(/C=C/c3cc(OC)c(OC)c(OC)c3)cc2)cc(OC)c1OC | -1.84% (inactive)
64 | COc1ccc2oc(C)c(NC(C)=O)c2c1 | 1.53% (inactive)
65 | O=C(Cc1ccc(Cl)cc1)c1ccccc1 | -1.54% (inactive)
66 | C=CC(=O)Nc1ccc(Nc2ccnc(Nc3ccc(N4CCN(C)CC4)cc3)n2)cc1 | 24.1% (inactive)
67 | COc1c(O)cc2oc(-c3ccc(O)c(O)c3)cc(=O)c2c1O | 50.5% (active)
68 | N#Cc1cccc(CN2CCC(=O)N([C@H](CO)c3ccccc3)CC2)c1 | 50.1% (active)
69 | O=C(Nc1ccc2ccccc2c1[N+](=O)[O-])c1ccccc1 | 3.22% (inactive)

Row | Compound | inhibition
70 | O=C(NCc1ccco1)c1sc2cccc(F)c2c1Cl | 1.99% (inactive)
71 | Oc1ccc(-c2csc(Nc3cccnc3)n2)cc1 | 53.9% (active)
72 | Cc1cc(NC(=O)C(C)SCC(=O)Nc2cccc(S(=O)(=O)N3CCCCCC3)c2)no1 (configuration not stated) | -1.84% (inactive)
73 | COc1ccc(-c2nc3cc(C)ccn3c2NC2CCCCC2)cc1SC1CCCCC1 | 1.83% (inactive)
74 | OCC(O)C1OCOC(C(O)CO)C1O (configuration not stated) | -1.78% (inactive)
75 | O=C(O)c1ccc(NN=CC2=C(N3CCOCC3)/C(=C/c3ccccc3)CC2)cc1 | 17.6% (inactive)
76 | Cc1noc(C)c1-c1ccc2ncnc(NC(C)c3ccco3)c2c1 (configuration not stated) | 58% (active)
77 | N#Cc1cccc(CN2CCC(=O)N(CCO)CC2)c1 | 12.9% (inactive)
78 | CC1CCN(C2=NC(=O)/C(=C/c3ccc(O)cc3)S2)CC1 | 22.4% (inactive)
79 | Nc1nc(NCCCN2CCOCC2)nc(Nc2ccccc2)c1[N+](=O)[O-] | 67.2% (active)
80 | CC(=O)Oc1ccc2c(C)c(CC(C)O)c(=O)oc2c1 (configuration not stated) | 2.53% (inactive)
81 | COc1ccc(/C=C2/CCCc3ccccc3C2=O)cc1 | 11.6% (inactive)
82 | O=[N+]([O-])c1ccc(NS(=O)(=O)c2ccccc2)c(Cl)c1 | -7.67% (inactive)
83 | O=C1CSC(=S)N1/N=C/c1ccc(O)c([N+](=O)[O-])c1 | 90.8% (active)
84 | O=C(C1CCN(S(=O)(=O)c2ccc(Br)s2)CC1)N1CCN(c2ccccc2)CC1 | 2.78% (inactive)
85 | Oc1ccc(-c2nc3ccccc3nc2-c2ccc(O)cc2O)c(O)c1 | 76.3% (active)
86 | CC(=O)Nc1cccc(Nc2nc(-c3cccs3)nc3ccccc23)c1 | 26.8% (inactive)
87 | Cn1c(=O)[nH]c(=O)c2c1nc(N1CCN(C(c3ccccc3)c3ccccc3)CC1)n2CCO | 1.27% (inactive)
88 | CC(=O)Nc1cccc(C(=O)OCC(=O)c2ccc3c(c2)OCO3)c1 | 69.4% (active)
89 | Cc1cccc(-c2nc(Nc3ccc(O)cc3)c3ccccc3n2)c1 | 62% (active)
90 | CCOC(=O)COc1cc(O)c2c(=O)cc(-c3ccccc3)oc2c1 | -1.6% (inactive)
91 | CCOc1cc(/C=C2\SC(N3CCCC(C)C3)=NC2=O)ccc1O (configuration not stated) | 31.5% (inactive)
92 | CCc1cc2c(NC3CCCC3)ncnc2s1 | 53.2% (active)
